# In the library only some 6.5% were active in any assay of this set; here they are far more common.
# Vaccinia Venus = qHTS for Stage-Specific Inhibitors of Vaccinia Orthopoxvirus: Venus Reporter Primary qHTS. Vaccinia virus Venus reporter expression, fluorescence. Potency, µM (top dose mostly 36.5 µM), hits mostly inhibitors. 0.46% of 330,000 active. AID 720580, 2013; calls by dose curve; tested in A549 cells; also: nearly all actives have a fitted effect of over 30% in size
# LASV entry inh = qHTS for Inhibitors of binding or entry into cells for Lassa Virus. AID 540256, 2011. Lassa virus pseudotype entry inhibition, cell reporter. 1.2% of 300,000 active. Potency, µM (top dose mostly 37.9 µM), hits mostly inhibitors; calls by dose curve; tested in HEK293 cells; also: nearly all actives have a fitted effect of over 50% in size
# FMDV antiviral = High Throughput Screening for Foot and Mouth Disease Virus Antivirals; FMDV antiviral cell-based qHTS; Potency, µM (highest dose often 57.9 µM), usual class: inhibitors; 1.2% of 410,000 active; AID 1159524, 2015; calls by dose curve; tested in HEK293T cells; also: read-out not given here; nearly all actives have a fitted effect of over 45% in size
# HCMV inh = qHTS Assay for inhibitors of the human cytomegalovirus (HCMV). HFF cells, HCMV-luciferase reporter, 72 h; active compounds read low. activity change, negative = inhibition, % at 57.5 µM. 4.5% of 410,000 active. AID 1259415, 2018; in the data active = activity change below about -60%; inconclusive = no clear call, values can overlap the other calls; inactive = above about -39%
#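 HFF cells seeded 16 h at 37C, treated with compounds, infected with luciferase-reporter HCMV at MOI 1 PFU/cell; luciferase read at 72 h post infection, normalized to buffer-only and Salinomycin controls.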
# MARV entry inh = qHTS for inhibitors of binding or entry into cells for Marburg Virus. Marburg virus pseudotyped entry inhibition, cell reporter. Potency, µM (highest dose often 37.8 µM), usual class: inhibitors. 1.8% of 300,000 active; calls by dose curve; tested in HEK293 cells
# Vaccinia mCherry = qHTS for Stage-Specific Inhibitors of Vaccinia Orthopoxvirus: mCherry Reporter Primary qHTS; Vaccinia virus mCherry reporter infection, fluorescence; Potency, µM (top dose mostly 36.5 µM), hits mostly inhibitors; 0.63% of 310,000 active; calls by dose curve; tested in A549 cells; also: nearly all actives have a fitted effect of over 35% in size
# Numbers stand for hits; i = inactive; ? = inconclusive; nt = no result shown; + = active, no number; ! = a repeat was not active.
SMILES,Vaccinia Venus,LASV entry inh,FMDV antiviral,HCMV inh,MARV entry inh,Vaccinia mCherry
CCCCCN=C(N)N/N=C/c1c[nH]c2ccc(OC)cc12,11.2µM!,nt,?,-99.7,nt,?
Cc1ccc(NC(=O)c2cnc(N3CCN(c4ccccn4)CC3)c3ccccc23)c(Br)c1,?,?,6.3µM,-70,?,?
O=C(Nc1ccc(N2C(=O)C3C4C=CC(C4)C3C2=O)cc1Cl)c1cccs1 (centres undefined),i,i,i,i,?,i
O=C(CSc1nc(-c2cccc(F)c2)[nH]c1-c1ccccc1)Nc1ccc2c(c1)OCCO2,?,10µM,?,-106,?,?
CCSc1nnc(NC(=O)c2ccccn2)s1,?,?,i,i,?,22µM
CC1=C(C#N)C(/C=N/OCc2ccc(F)cc2Cl)CC(=O)N1 (centres undefined),i,?,i,-80,i,i
CN1C[C@H](CNC(=O)OCc2ccccc2)C[C@H]2c3cccc4c3c(cn4C)C[C@@H]21,nt,nt,i,nt,?,nt
CCOc1ccc(S(=O)(=O)N(C)c2ccc(OCC(=O)NCc3ccc(C(=O)OC)cc3)cc2)cc1,i,3.16µM,i,i,i,i
CSc1nc2ccc(NC(=O)c3ccccn3)cc2s1,i,2µM,i,i,?,i
COc1ccc(/C=C/C(=O)c2cc(F)ccc2OC(=O)c2ccccc2C)cc1OC,?,?,25.1µM,-85.9,5.17µM,?
COc1cc(OC)cc(C(=O)NCC(=O)OCC(=O)N2c3ccccc3NC(=O)C2(C)C)c1,i,nt,i,-98,i,i
Nc1nc2cc3c(cc2cc1C(=O)NCc1cccnc1)OCO3,nt,nt,nt,i,nt,nt
COc1ccccc1C(=O)N/N=C(\C)c1cccnc1,i,i,i,i,i,i
Nc1nc(Cl)cc(N2CCCC2)n1,i,nt,i,i,i,i
CSc1ccc(CCNC(=O)C(C)n2nc(C)c3c(C)n(-c4ccccc4)nc3c2=O)cc1 (centres undefined),i,i,?,i,nt,i
CCOC(=O)c1ccc2nc(NC(=O)c3ccco3)sc2c1,i,?,i,i,?,i
CC(C)(C)c1ccc(-n2nc(C(N)=O)c(O)cc2=O)cc1,i,i,i,i,?,i
COc1ccc(OC)c(/C=N/NC(=O)c2cc3c(OC)cc(OC)cc3[nH]2)c1,?,?,?,i,?,?
OC1(c2ccc(Cl)cc2)CCN(Cc2cn[nH]c2-c2ccccc2)CC1,i,i,i,?,?,i
Nc1nnc(N)c2ccccc12,i,i,i,i,i,i
COc1ccc2c3n([n+]([O-])c2c1)C(C)CN=C3c1ccc(C)cc1 (centres undefined),nt,nt,nt,i,nt,nt
O=C(c1cnn2c1NC(c1ccco1)CC2C(F)(F)F)N1CCN(c2cccc(Cl)c2)CC1 (centres undefined),?,13µM,?,i,?,nt
CCOc1ccc(NC(=O)CSc2nc3ccsc3c(=O)n2Cc2ccc(C(=O)O)cc2)cc1,i,nt,i,i,nt,i
CN(C)CC1CCCCC1OC(=O)c1ccc(Br)cc1 (centres undefined),i,i,i,i,i,i
Cc1nn(C)c(C(=O)NCc2ccc(Cl)cc2)c1Cl,i,i,?,-79.8,?,i
SMILES,Vaccinia Venus,LASV entry inh,FMDV antiviral,HCMV inh,MARV entry inh,Vaccinia mCherry
COc1ccc(S(=O)Cc2ccc(C(=O)NC3CC3)o2)cc1 (centres undefined),nt,nt,i,i,nt,nt
COc1cccc(CN(C)C(=O)c2cnn(-c3nccc(-c4ccc5c(c4)OCO5)n3)c2C)c1,i,nt,i,nt,nt,i
Cc1ccc(OCc2ccc(C(=O)Nc3c(C)nn(Cc4c(F)c(F)c(F)c(F)c4F)c3C)o2)c([N+](=O)[O-])c1,nt,?,?,i,16.4µM,nt
COCc1c(C(=O)OCC(=O)N2c3ccccc3CC2C)oc2ccccc12 (centres undefined),nt,i,i,i,i,nt
Cc1nc(SCC(=O)NCc2ccccc2)c2c(=O)n(C)c(=O)n(C)c2n1,i,nt,31.6µM,i,nt,i
O=C(NC12CC3CC(CC(C3)C1)C2)c1cccnc1Cl,nt,nt,i,i,nt,nt
COc1ccc2c3c([nH]c2c1)[C@H](CO)N(C(=O)C1CCC1)CC31CCN(C(=O)c2ccncc2)CC1,nt,nt,nt,i,nt,nt
C=CCNCCCCOc1ccc(OCc2ccccc2)cc1,nt,nt,i,-69,nt,nt
NC(=O)c1nsc(C(=O)N(c2ccccc2F)C(C(=O)NCc2ccc(F)cc2)c2ccc(O)cc2)c1N (centres undefined),i,?,i,-102,?,i
O=C(Nc1ccc2c(c1)OCO2)c1ccc(Cl)cc1Cl,i,?,i,i,6.31µM,i
CN(c1ccccc1)S(=O)(=O)c1ccc(NC(=O)c2ccco2)cc1,i,?,i,i,?,i
COc1ccc(S(=O)(=O)N2CCCCC2)cc1N(C)S(=O)(=O)c1ccccc1,i,i,i,i,?,i
Cc1ccc(CN2C(=O)CN=C(c3ccccc3)c3ccccc32)cc1,i,i,?,-74,?,i
Oc1cccc(Nc2nc(-c3ccccc3Cl)nc3ccccc23)c1,i,i,?,?,?,10µM
Cc1ccc(C)c(Cn2cnc3c(cnn3C(C)(C)C)c2=O)c1,i,6.31µM,i,?,?,nt
CC1=CC(=O)C=C(C)C1=NOS(=O)(=O)c1ccccc1,i,10µM,14.1µM,-97.5,?,i
CCSc1nnc(NC(=O)C(CC)(C(F)(F)F)C(F)(F)F)s1,?,13µM,?,?,?,nt
O=C(CSc1nc(-c2ccccc2)c(-c2ccccc2)[nH]1)Nc1ccc2c(c1)OCO2,i,?,i,-68,?,i
CCOC(=O)c1ccc(N2C(=O)c3n[nH]c(-c4cccs4)c3C2c2ccc(OCC)cc2)cc1 (centres undefined),?,?,i,-105,13µM,?
COc1ccc(C(=O)c2c(-c3ccc(OC)cc3)oc3ccc(-c4ccc(OC)nc4)cc23)cc1,i,nt,i,i,nt,i
CCOc1ccccc1CN1CCC(CO)(CCOc2ccccc2)CC1,i,i,i,i,i,i
CCCC(=O)NC(c1ccccc1OC)c1ccc2cccnc2c1O (centres undefined),?,?,i,nt,?,10µM
CC1Cc2ccccc2C[N+]1(C)CC(=O)c1cccc([N+](=O)[O-])c1 (centres undefined),i,nt,nt,nt,nt,i
CCOC(=O)c1ccc(NC(=O)C2CCCN(c3ncnc4onc(C)c34)C2)cc1 (centres undefined),i,?,i,-74.5,nt,i
COc1cccc(N/C=C/C(=O)c2ccc(C)cc2)c1,nt,nt,i,i,nt,nt
CC(=O)c1sc(NCc2ccccc2)nc1C,i,?,i,i,i,i
COc1ccc(-c2cn3nc(N4CCC(C(=O)NCc5ccccc5F)CC4)sc3n2)cc1,i,i,i,?,nt,i

# Bioassay records as filed in PubChem BioAssay.
